In all, about 52,000 compounds went through this assay and about 4,300 (8.3%) were called active. Only a selection was taken, and actives are over-represented in it overall. Unmarked numbers belong to inactive results. Cut-off read from the data, not from the text of the source: active = survival mostly below about 52% (no sharp cut-off); inactive = mostly above about 56%.

This assay has as its system DeltatarO mutant. Nature of the assay: S. aureus survival, RN4220 and DeltatarO strains – OD600, teichoic acid synthesis inhibitors, primary screen (AID 463173). The following applies: S. aureus RN4220 wild type/DeltatarO growth, OD600, 18 h, hits give low values, screened at 18.75 µg/mL (by protocol).
As to `O=[N+]([O-])c1cc(-c2nc(-c3ccccc3)no2)ccc1NCc1ccco1`, the survival was 64%. As to `Cc1ccc(OCc2nc(-c3ccc(C(=O)N4CCN(c5ccc(Cl)cc5)CC4)cc3)oc2C)cc1`, the survival was 76%. As for `CNC(=S)NC1CC2CCCC(C1)N2Cc1ccco1` (centres undefined), the figure is 80%. In the case of `COc1cc2c(-c3cc(Br)ccc3O)nc3c(c(C)nn3-c3ccccc3)c2cc1OC`, the survival is 77%. Next, `Cc1nn(C)c(C)c1S(=O)(=O)N(CC(=O)Nc1ccc(F)cc1F)c1ccc(C(C)C)cc1`: 94%; `COc1ccc(C(=O)NCC(c2cccnc2)N2CCN(c3ccccc3F)CC2)cc1OC` (centres undefined): 86%. As for `COc1ccccc1-c1nn(CCC(=O)Nc2cccc(C(C)=O)c2)c2nc(C)cc(C)c12`, the figure is 69%. Consider `O=C(CSc1cn(CC(=O)N2CCOCC2)c2ccccc12)Nc1ccccc1F`, for which the survival is 88%. As for `COc1ccc2c(c1)c1c(c(=O)n(-c3ccc(OC)c(OC)c3)c(=O)n1Cc1ccc(C)cc1)n2C`, the figure is 73%; as for `CCOCCCn1c(=N)c(S(=O)(=O)c2ccccc2)cc2c(=O)n3cc(C)ccc3nc21`, 88%; as for `Cc1ccc(NC(=O)Cn2c(=O)n(-c3ccc(C)cc3)c(=O)c3c2cnn3C)cc1`, 63%. As for `COc1ccc([N+](=O)[O-])cc1NC(c1nnc(-c2ccccc2)o1)c1ccccc1F` (centres undefined), the figure is 83%; as for `COc1ccc(-c2nsc(NC(=O)c3cccc(OC)c3)n2)cc1`, 85%; as for `CC1CCN(C(=O)c2c(NC(=O)c3ccccc3Cl)sc3c2CCC(C(C)(C)C)C3)CC1` (centres undefined), 10% (active). Next, `Cc1cc(S(=O)(=O)N2CCN(Cc3noc(CCC(=O)N4CCCCC4)n3)CC2)ccc1F`: 89%; `O=C(CCCn1c(=O)c2cccn2c2ccccc21)Nc1cccc(Cl)c1`: 41% (active); `Cc1ccc(CNC(=O)c2ccc(N3Cc4ccccc4Oc4ncccc43)s2)cc1`: 81%. Regarding `CCN1CCN(c2ncnc3c2cnn3-c2ccc(C)cc2)CC1`, the survival is 101%. For the compound `CCN(CC)c1ccc(-n2nc3cc(C)c(NC(=O)c4ccccc4F)cc3n2)cc1`, the survival was 56% (active). On to `Fc1ccccc1N1CCN(Cc2nnc(-c3ccc4c(c3)OCO4)o2)CC1`, for which the survival is 85%. Consider `COc1ccc(OC)c(CNC(=O)c2cnc(N(C)C)nc2)c1`, for which the survival is 71%.

For the compound `CCOc1ccccc1NC(=O)c1cn(C2CCCC2)c(=O)c2c1c1ccccc1n2C`, the survival was 122%. Next, `Cc1ccc(NC(=O)c2cnc3sc(N4CCOCC4)nn3c2=O)cc1N(C)C`: 80%. For the compound `COc1ccc(-n2c(SCC(=O)NCc3ccccc3)nc3c([nH]c4ccccc43)c2=O)cc1`, the survival is 93%.

Regarding `CCOc1ccc(CNC(=O)CCc2c(C)nn(-c3ccc(N4CCOCC4)nn3)c2C)cc1`, the survival is 72%.

On to `Cc1cc(C)cc(NC(=O)C(=O)NCC(c2cccnc2)N2CCN(c3ccccc3)CC2)c1` (centres undefined), for which the survival is 56%. Take `Cc1ccc(C2CCN(C(=O)Nc3ccc(Cl)c(Cl)c3)C2)cc1` (centres undefined): the survival is 20% (active).

Consider `CCNC(=O)c1cnc2c(-c3ccccc3)c(C)nn2c1C`, for which the survival is 8% (active). Next, `O=C(Nc1ccc(Br)cc1)c1ccc(F)c(S(=O)(=O)NC2CCCCCC2)c1`: 84%; `COc1ccc(-n2ncc(C(=O)NCCN3CCOCC3)c2C2CCN(C(=O)OC(C)(C)C)CC2)cc1`: 119%; `O=C(COc1cccc(Cl)c1)N1CCC(c2nc3ccccc3s2)CC1`: 44% (active). Next, `CCOc1ccc(NC(=O)CSc2oc(-c3cccs3)nc2S(=O)(=O)c2ccc(Cl)cc2)cc1`: 63%. Next, `O=C(NCc1cccc(F)c1)c1cccc(NC(=O)c2nsc3ccccc23)c1`: 85%. Regarding `COc1cc2c(cc1NC(=O)COc1ccc(Br)cc1)oc1ccccc12`, the survival is 72%. As for `COc1ccc(OC)c(NC(=O)CSC2=Nc3ccccc3C3=NC(CCC(=O)NCCc4ccccc4)C(=O)N23)c1` (centres undefined), the figure is 80%; as for `COc1cc2c(cc1OC)C(COc1cc(C)cc(C)c1)N(C(=O)c1ccc(S(=O)(=O)N3CCCC3)cc1)CC2` (centres undefined), 73%.

For the compound `CCc1ccccc1NC(=O)CC1Sc2ccc(C(F)(F)F)cc2NC1=O` (centres undefined), the survival was 82%. In the case of `Cc1ccccc1CNC(=O)C(C)n1nc(C)n2c(cc3occc32)c1=O` (centres undefined), the survival was 68%. With `COc1cccc(NC(=O)Nc2ccc3c(c2)N(C)C(=O)c2ccccc2S3)c1`, the survival was 51%. As for `COc1cccc(-c2cc(C(F)(F)F)nc(NCc3ccc(F)cc3)n2)c1`, the figure is 4% (active); as for `Cc1ccc(NC(=O)Cn2c(CCC(=O)O)ccc2-c2cccs2)cc1`, 56%; as for `CCc1cccc(C)c1NC(=O)CN(C)S(=O)(=O)c1cccc2nsnc12`, 89%.

With `CCCCSc1nnc2c(n1)OC(c1ccc(Br)s1)N(C(C)=O)c1ccccc1-2` (centres undefined), the survival was 47%. Next, `O=C(NCCc1ccc(Cl)cc1)c1ccc(CS(=O)(=O)Cc2ccccc2F)o1`: -1% (active); `CCC(Sc1nc2ncccc2o1)C(=O)Nc1ccc(OC)c(OC)c1` (centres undefined): 79%.

On to `Cc1ccccc1CNC(=O)c1ccc2nc(C(C)C)oc2c1`, for which the survival was 83%. As for `O=C(NN=C1CCCCC1)c1n[nH]c2c1CCC2`, the figure is 97%; as for `CCN(C(=O)c1cccn(Cc2cccc(Cl)c2)c1=O)c1ccccc1`, 80%. As for `COc1ccccc1N1CCN(CC(O)COc2ccc(Cl)c(C)c2)CC1` (centres undefined), the figure is 59%; as for `CCCC12CN3CC(CCC)(CN(C1)C3c1ccc(OC(C)C)cc1)C2=O` (centres undefined), 21% (active); as for `COc1cccc(NC(=O)CSc2nc(=O)n(Cc3ccco3)c3c2CCC3)c1`, 90%. As for `CC(C)(C)C(=O)Nc1ccc2nc(SCCOc3ccccc3Cl)sc2c1`, the figure is 89%; as for `COc1cccc(NC(=O)c2cn(C3CCCCC3)c(=O)c3c2c2ccccc2n3C)c1`, 75%. Take `CCN(c1ccccc1)c1nnc(NC(=O)Nc2ccc(Br)cc2F)s1`: the survival was 97%. Regarding `COc1ccc(-c2nc3ccccc3o2)cc1NC(=O)c1ccc(N2CCC(C)CC2)c([N+](=O)[O-])c1`, the survival is 66%.

As for `COc1ccc(S(=O)(=O)C(C)(C)C)cc1`, the survival is 78%. Next, `CCc1ccccc1NC(=O)c1ccc2c(c1)N(Cc1cc(C)ccc1C)C(=O)c1ccccc1S2(=O)=O`: 84%. Consider `CCC(Oc1ccccc1)C(=O)Nc1ccc2oc(-c3ccc(OC)cc3)nc2c1` (centres undefined), for which the survival was 111%.

In the case of `Cn1nc(C(=O)N2CCN(c3ccccc3F)CC2)c2c1-c1ccccc1SC2`, the survival was 32% (active).

The record behind these values is PubChem BioAssay AID463173 (ICCB-Longwood Screening Facility, Harvard Medical School, 2010).
